Consider 37 molecules from PubChem BioAssay (Tox21).

Structures are written as SMILES. Inconclusive results are not listed. A call without a number means that no potency is given here. Calls of active or inactive are those of the source. Unless noted, calls follow the shape of the full dose curve.

One test in a line: qHTS assay for small molecule agonists of the antioxidant response element (ARE) signaling pathway (AID 743202; active = well fitted activation curve with a large enough effect in the signal ratio in the repeat runs, not every such curve was filed as active; the % refers to the signal ratio; also: potency is read from the fitted curve at half-maximal effect). The following applies: HepG2 ARE-bla reporter, beta-lactamase FRET, 16 h; series mostly up to 73.3 µM. In outline:
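Agonist mode reporter screen: HepG2 cells with ARE-controlled beta-lactamase are incubated with test compounds for 16 h at 37 C, and beta-lactamase activity is measured as fluorescence of cleaved B/G FRET substrate.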
On the technique in general: In qHTS, concentration-response curves come from the screen itself.
Take `CC(C)OC(=O)Nc1ccccc1`: the Potency entry was “inactive”.
Same read-out and setting: as for `COC(=O)c1ccccc1N`, the entry is “inactive”.
Same read-out and setting: as for `OC(O)C(Cl)(Cl)Cl`, the entry is “inactive”; as for `O=S(=O)(c1ccc(Cl)cc1)c1cc(Cl)c(Cl)cc1Cl`, “inactive”; as for `C#CCN(C)[C@H](C)Cc1ccccc1`, “inactive”.
As for `NCC(O)c1ccc(O)cc1` (configuration not stated), the Potency result was “inactive”.
The same measure, in the same setting: then `Clc1ccccc1Cl`, with “inactive”; and `Oc1ccccc1Cl`, with “inactive”; and `O=NN1CCCC1`, with “inactive”.
With `O=c1n(Cl)c(=O)n(Cl)c(=O)n1Cl`, the Potency result was “inactive”.
Same read-out and setting: as for `COc1ccc2c3c1O[C@H]1[C@@H](O)C=C[C@H]4[C@@H](C2)N(C)CC[C@@]341`, the figure is 26.9 µM (active).
Still for that read-out and setting: then `Cc1cc(-c2cc(C)c(N)c(C)c2)cc(C)c1N`, with “inactive”; and `CC(C)OC(=O)Nc1cccc(Cl)c1`, with “inactive”; and `CC(Oc1ccc(Cl)cc1Cl)C(=O)O` (configuration not stated), with “inactive”.
On the same count and under the same terms, as for `COC(=O)NS(=O)(=O)c1ccc(N)cc1`, the entry is “inactive”; as for `Nc1ccc(Br)cc1`, “inactive”; as for `CN(C)CCO`, “inactive”.
For `ClCCBr`, the Potency entry was “inactive”.

A further test can be described thus: qHTS assay for small molecule agonists of the antioxidant response element (ARE) signaling pathway - cell viability counter screen (AID 743203). Also: nearly all actives have a fitted effect of over 55% in size. The note with it: ARE-bla HepG2 viability, CellTiter-Glo luminescence, 16 h; series mostly up to 73.3 µM. In outline:
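Following 16 hrs of compound treatment at 37C, HepG2 cells with an ARE-controlled beta-lactamase gene were lysed with CellTiter-Glo. Luminescence was read after 30 min at room temperature.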
Regarding `CC(C)OC(=O)Nc1ccccc1`, the molecule was called inactive.
For the molecule `COC(=O)c1ccccc1N`, the molecule was called inactive.
The same measure, in the same setting: then `OC(O)C(Cl)(Cl)Cl`, with “inactive”.
Turning to `CC1C=[C-]C=C1.[C-]#[O+].[C-]#[O+].[C-]#[O+].[Mn]`, the molecule was called inactive.
Same read-out and setting: as for `Clc1ccc(Cl)cc1`, the entry is “inactive”.
Still for that read-out and setting: then `CC(=O)C=C(C)C`, with “inactive”.
On the same count and under the same terms, as for `Cc1ccc(N)cc1N`, the entry is “inactive”; as for `O=S(=O)(c1ccc(Cl)cc1)c1cc(Cl)c(Cl)cc1Cl`, “inactive”; as for `CCCCCCCCCl`, “inactive”.
Regarding `CCCN(CCC)c1c([N+](=O)[O-])cc(C(F)(F)F)cc1[N+](=O)[O-]`, the outcome was inactive.
On the same count and under the same terms, then `CN(C)N=O`, with “inactive”; and `C#CCN(C)[C@H](C)Cc1ccccc1`, with “inactive”.
As for `CCC(C)(CC)c1cc(NC(=O)c2c(OC)cccc2OC)on1`, the molecule was called inactive.
As for `O=C(NC(=O)c1c(F)cccc1F)Nc1cc(Cl)c(OC(F)(F)C(F)C(F)(F)F)cc1Cl` (configuration not stated), the result was inactive.
For `NCC(O)c1ccc(O)cc1` (configuration not stated), the outcome was inactive.
`Clc1ccccc1Cl`: the call was inactive.
As to `CC(C)C1(C)N=C(c2nc3ccccc3cc2C(=O)O)NC1=O` (configuration not stated), the outcome was inactive.
Still for that read-out and setting: as for `Oc1ccccc1Cl`, the entry is “inactive”.
Same read-out and setting: then `ClCc1cccnc1`, with “inactive”; and `O=NN1CCCC1`, with “inactive”.
On the same count and under the same terms, as for `CCNc1nc(NC(C)C)nc(SC)n1`, the entry is “inactive”; as for `CCCCCOC(=O)c1ccccc1C(=O)OCCCCC`, “inactive”; as for `O=c1n(Cl)c(=O)n(Cl)c(=O)n1Cl`, “inactive”.
For the molecule `COc1ccc2c3c1O[C@H]1[C@@H](O)C=C[C@H]4[C@@H](C2)N(C)CC[C@@]341`, the call was inactive.
On the same count and under the same terms, as for `Cc1cc(-c2cc(C)c(N)c(C)c2)cc(C)c1N`, the entry is “inactive”; as for `CC(C)=C[C@@H]1[C@@H](C(=O)OCc2coc(Cc3ccccc3)c2)C1(C)C`, “inactive”.
On the same count and under the same terms, then `O=[N+]([O-])c1ccc([As](=O)(O)O)cc1`, with “inactive”.
Same read-out and setting: then `CC(C)OC(=O)Nc1cccc(Cl)c1`, with “inactive”.
`CN(N=O)c1ccccc1`: the call was inactive.
The same measure, in the same setting: as for `CC(Oc1ccc(Cl)cc1Cl)C(=O)O` (configuration not stated), the entry is “inactive”; as for `CN(C)[C@@H]1C(=O)C(C(N)=O)=C(O)[C@@]2(O)C(=O)C3=C(O)c4c(O)cccc4[C@@](C)(O)[C@H]3C[C@@H]12`, “inactive”.
Same read-out and setting: then `COC(=O)NS(=O)(=O)c1ccc(N)cc1`, with “inactive”; and `Nc1ccc(Br)cc1`, with “inactive”; and `CN(C)CCO`, with “inactive”.
Still for that read-out and setting: as for `ClCCBr`, the entry is “inactive”; as for `CCC[N+](=O)[O-]`, “inactive”.
Turning to `COP(N)(=O)SC` (configuration not stated), the molecule was classed as inactive.

A further test is described as follows: qHTS assay for small molecule activators of the heat shock response signaling pathway - cell viability counter screen (AID 743209; active = well fitted cell-killing curve with a large enough effect in the repeat runs; also: nearly all actives have a fitted effect of over 50% in size). The note with it: HSE-bla HeLa viability, CellTiter-Glo luminescence, 5 h; series mostly up to 62.6 µM. The method in brief: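 Readout: CellTiter-Glo luminescence, 30 min at room temperature. System: HSE-bla HeLa cells, 1500/well, plated overnight. Treatment: compounds in DMSO, 5 h at 37 C.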
Take `CC(C)OC(=O)Nc1ccccc1`: the molecule was called inactive.
The same measure, in the same setting: then `COC(=O)c1ccccc1N`, with “inactive”.
As for `OC(O)C(Cl)(Cl)Cl`, the call was inactive.
The same measure, in the same setting: then `CC1C=[C-]C=C1.[C-]#[O+].[C-]#[O+].[C-]#[O+].[Mn]`, with “inactive”; and `Clc1ccc(Cl)cc1`, with “inactive”; and `CC(=O)C=C(C)C`, with “inactive”.
On the same count and under the same terms, then `Cc1ccc(N)cc1N`, with “inactive”.
On the same count and under the same terms, as for `O=S(=O)(c1ccc(Cl)cc1)c1cc(Cl)c(Cl)cc1Cl`, the entry is “inactive”; as for `CCCCCCCCCl`, “inactive”; as for `CCCN(CCC)c1c([N+](=O)[O-])cc(C(F)(F)F)cc1[N+](=O)[O-]`, “inactive”.
Turning to `CN(C)N=O`, the outcome was inactive.
Same read-out and setting: as for `C#CCN(C)[C@H](C)Cc1ccccc1`, the entry is “inactive”; as for `CCC(C)(CC)c1cc(NC(=O)c2c(OC)cccc2OC)on1`, “inactive”.
Same read-out and setting: then `O=C(NC(=O)c1c(F)cccc1F)Nc1cc(Cl)c(OC(F)(F)C(F)C(F)(F)F)cc1Cl` (configuration not stated), with “inactive”; and `NCC(O)c1ccc(O)cc1` (configuration not stated), with “inactive”.
The same measure, in the same setting: as for `Clc1ccccc1Cl`, the entry is “inactive”.
On to `CC(C)C1(C)N=C(c2nc3ccccc3cc2C(=O)O)NC1=O` (configuration not stated), for which the call was inactive.
The same measure, in the same setting: as for `Oc1ccccc1Cl`, the entry is “inactive”.
On the same count and under the same terms, then `ClCc1cccnc1`, with “inactive”.
The same measure, in the same setting: as for `O=NN1CCCC1`, the entry is “inactive”; as for `CCNc1nc(NC(C)C)nc(SC)n1`, “inactive”; as for `CCCCCOC(=O)c1ccccc1C(=O)OCCCCC`, “inactive”.
As to `O=c1n(Cl)c(=O)n(Cl)c(=O)n1Cl`, the molecule was classed as inactive.
Same read-out and setting: then `COc1ccc2c3c1O[C@H]1[C@@H](O)C=C[C@H]4[C@@H](C2)N(C)CC[C@@]341`, with “inactive”; and `Cc1cc(-c2cc(C)c(N)c(C)c2)cc(C)c1N`, with “inactive”.
Still for that read-out and setting: as for `CC(C)=C[C@@H]1[C@@H](C(=O)OCc2coc(Cc3ccccc3)c2)C1(C)C`, the entry is “inactive”; as for `O=[N+]([O-])c1ccc([As](=O)(O)O)cc1`, “inactive”; as for `CC(C)OC(=O)Nc1cccc(Cl)c1`, “inactive”.
Same read-out and setting: then `CN(N=O)c1ccccc1`, with “inactive”; and `CC(Oc1ccc(Cl)cc1Cl)C(=O)O` (configuration not stated), with “inactive”.
For the molecule `CN(C)[C@@H]1C(=O)C(C(N)=O)=C(O)[C@@]2(O)C(=O)C3=C(O)c4c(O)cccc4[C@@](C)(O)[C@H]3C[C@@H]12`, the outcome was inactive.
On the same count and under the same terms, then `COC(=O)NS(=O)(=O)c1ccc(N)cc1`, with “inactive”; and `Nc1ccc(Br)cc1`, with “inactive”; and `CN(C)CCO`, with “inactive”.
On to `ClCCBr`, for which the call was inactive.
With `CCC[N+](=O)[O-]`, the molecule was classed as inactive.
In the case of `COP(N)(=O)SC` (configuration not stated), the molecule was classed as inactive.
